From PubChem BioAssay (EPA / NIEHS)
Several values for one entry are separate records, joined by “and”; a condition that tells them apart may be missing. Equal entries are not always repeated. Results filed as inconclusive are left out. Some compounds were tested as several samples or in several runs, with calls that do not always agree. Activity calls are given as the source filed them. How the source made its calls: active means hit-call score of the fitted dose curve at least 0.9, where 1 is the maximum; inconclusive means response in the unintended direction; inactive means score below 0.9.

Legend:
[1] = molecular target: zebrafish Thyroid Hormone Receptor beta (TRb), thrb (gene 30607) (UniProt Q9PVE4); assay: ATG_zfTRb_XSP1: Attagene TRANS-FACTORIAL Multi-Species (XSP1) HepG2 Assay for zebrafish Thyroid Hormone Receptor beta (TRb) (AID 2283809)
Chain of zebrafish Thyroid Hormone Receptor beta (TRb), thrb (gene 30607) (Q9PVE4 whole entry, looked up, the tested form may be a part): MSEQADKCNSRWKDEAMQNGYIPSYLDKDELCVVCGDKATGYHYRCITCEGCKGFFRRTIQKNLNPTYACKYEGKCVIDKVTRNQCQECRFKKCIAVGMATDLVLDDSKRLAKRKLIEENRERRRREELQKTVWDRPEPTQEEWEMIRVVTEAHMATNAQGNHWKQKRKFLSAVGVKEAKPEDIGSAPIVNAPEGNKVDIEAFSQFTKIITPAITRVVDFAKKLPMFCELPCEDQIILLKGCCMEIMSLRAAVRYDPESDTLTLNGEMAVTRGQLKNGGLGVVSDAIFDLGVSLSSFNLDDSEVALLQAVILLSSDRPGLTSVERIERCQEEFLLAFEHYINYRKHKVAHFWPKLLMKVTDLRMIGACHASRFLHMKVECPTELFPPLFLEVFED
In short: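 HepG2 cells transiently transfected with multiplexed GAL4-UAS reporter units expressing chimeric zebrafish TRb–Gal4. Dosed 24 h with 3 nM 6-alpha-fluorotestosterone present; reporter mRNA measured by RT-PCR, HpaI digestion and capillary electrophoresis; gain of signal versus DMSO.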

[2] = ATG_XTT_Cytotoxicity_XSP1: Cytotoxicity Assessment in the Attagene TRANS-FACTORIAL Multi-Species (XSP1) HepG2 Assay (AID 2283810)
In short: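 XTT viability readout taken at 24 hours post-dosing in HepG2 liver cells co-treated with 3 nM 6-alpha-fluorotestosterone. Signal loss relative to DMSO controls reflects cytotoxicity.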

[3] = ATG_M_06_XSP2: Attagene TRANS-FACTORIAL Multi-Species (XSP2) HepG2 Assay for M06 Transcription Factor (Internal Marker) (AID 2283811);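 further: hits are increases in signal above the DMSO baseline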
In short: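 Cells of the human liver line HepG2 carried transfected reporter transcription units and were treated for 24 h. Induced reporter transcripts were detected by fluorescence after RT-PCR and capillary electrophoresis, with activity fitted in the gain direction against DMSO.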

[4] = tested on: turtle Estrogen Receptor (ERa), gene 101933533; assay: ATG_trERa_XSP2: Attagene TRANS-FACTORIAL Multi-Species (XSP2) HepG2 Assay for turtle Estrogen Receptor (ERa) (AID 2283812);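 further: actives raise reporter signal above DMSO so AC50 reflects agonist activity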
In short: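 Readout is reporter mRNA quantified by RT-PCR with capillary electrophoresis after 24 h compound exposure, increase relative to DMSO. Uses transiently transfected human HepG2 liver cells carrying a chimeric turtle ERa-Gal4 receptor driving GAL4-UAS reporters.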

[5] = molecular target: zebrafish Estrogen Receptor (ER1), esr1 (gene 259252) (UniProt P57717); assay: ATG_zfER1_XSP2: Attagene TRANS-FACTORIAL Multi-Species (XSP2) HepG2 Assay for zebrafish Estrogen Receptor (ER1) (AID 2283816)
Chain of zebrafish Estrogen Receptor (ER1), esr1 (gene 259252) (P57717 whole entry, looked up, the tested form may be a part): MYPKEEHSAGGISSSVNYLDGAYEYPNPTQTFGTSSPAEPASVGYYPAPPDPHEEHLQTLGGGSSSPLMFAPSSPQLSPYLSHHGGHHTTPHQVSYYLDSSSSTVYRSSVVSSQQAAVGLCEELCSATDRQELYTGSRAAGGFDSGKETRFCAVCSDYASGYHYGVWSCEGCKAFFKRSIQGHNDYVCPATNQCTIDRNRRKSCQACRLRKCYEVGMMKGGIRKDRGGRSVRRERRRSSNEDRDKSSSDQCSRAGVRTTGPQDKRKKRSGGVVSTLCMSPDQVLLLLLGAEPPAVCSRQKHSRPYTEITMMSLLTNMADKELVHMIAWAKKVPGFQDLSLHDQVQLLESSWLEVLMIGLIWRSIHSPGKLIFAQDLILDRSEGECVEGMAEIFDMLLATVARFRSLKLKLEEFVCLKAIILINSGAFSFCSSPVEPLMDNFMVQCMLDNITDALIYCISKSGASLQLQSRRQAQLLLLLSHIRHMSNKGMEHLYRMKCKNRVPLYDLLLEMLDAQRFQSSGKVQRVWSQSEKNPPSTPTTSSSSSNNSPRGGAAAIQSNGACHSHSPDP
In short: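 After 24 h compound exposure, RNA from transfected HepG2 cells was reverse-transcribed and reporter transcripts resolved by capillary electrophoresis. The TRANS format reads exogenous zebrafish ER1-Gal4 chimera activity on GAL4-UAS elements; gain of signal against DMSO.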

[6] = tested on: zebrafish Estrogen Receptor (ER2a), gene 317734; assay: ATG_zfER2a_XSP2: Attagene TRANS-FACTORIAL Multi-Species (XSP2) HepG2 Assay for zebrafish Estrogen Receptor (ER2a) (AID 2283818);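 further: hits raise reporter mRNA so AC50 reflects activation of zebrafish ER2a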
In short: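 Multiplexed trans-reporter readout: RT-PCR then capillary electrophoresis of reporter transcripts after 24 h compound treatment. Human HepG2 carries transfected zebrafish ER2a-Gal4 chimera; 3 nM 6-alpha-fluorotestosterone plus 1.5 nM norgestrel present. Induction scored against DMSO.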

[7] = tested on: zebrafish Estrogen Receptor (ER2b), gene 317733; assay: ATG_zfER2b_XSP2: Attagene TRANS-FACTORIAL Multi-Species (XSP2) HepG2 Assay for zebrafish Estrogen Receptor (ER2b) (AID 2283823);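 further: fitted upward as reporter gain over DMSO so potency reflects activation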
In short: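 Transcriptional induction measured as reporter mRNA (RT-PCR, fluorescent capillary electrophoresis) in transiently transfected HepG2 cells after 24 h dosing; DMSO served as negative control and baseline.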

[8] = tested on: frog Estrogen Receptor (ER2), gene 100174814; assay: ATG_frER2_XSP2: Attagene TRANS-FACTORIAL Multi-Species (XSP2) HepG2 Assay for frog Estrogen Receptor (ER2) (AID 2283828)
In short: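 Induction of reporter mRNA, baseline set by DMSO, is the endpoint. The panel was run in transfected HepG2 cells over 24 h, with 3 nM 6-alpha-fluorotestosterone and 1.5 nM norgestrel present to stimulate androgen receptor.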

[9] = molecular target: Peroxisome proliferator-activated receptor gamma (Homo sapiens) (UniProt P37231); assay: ATG_hPPARg_XSP2: Attagene TRANS-FACTORIAL Multi-Species (XSP2) HepG2 Assay for human Peroxisome Proliferator-activated Receptor gamma (PPARg) (AID 2283829);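 further: actives raise reporter mRNA above DMSO so AC50 reflects PPARg activation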
Chain of Peroxisome proliferator-activated receptor gamma (Homo sapiens) (P37231 whole entry, looked up, the tested form may be a part): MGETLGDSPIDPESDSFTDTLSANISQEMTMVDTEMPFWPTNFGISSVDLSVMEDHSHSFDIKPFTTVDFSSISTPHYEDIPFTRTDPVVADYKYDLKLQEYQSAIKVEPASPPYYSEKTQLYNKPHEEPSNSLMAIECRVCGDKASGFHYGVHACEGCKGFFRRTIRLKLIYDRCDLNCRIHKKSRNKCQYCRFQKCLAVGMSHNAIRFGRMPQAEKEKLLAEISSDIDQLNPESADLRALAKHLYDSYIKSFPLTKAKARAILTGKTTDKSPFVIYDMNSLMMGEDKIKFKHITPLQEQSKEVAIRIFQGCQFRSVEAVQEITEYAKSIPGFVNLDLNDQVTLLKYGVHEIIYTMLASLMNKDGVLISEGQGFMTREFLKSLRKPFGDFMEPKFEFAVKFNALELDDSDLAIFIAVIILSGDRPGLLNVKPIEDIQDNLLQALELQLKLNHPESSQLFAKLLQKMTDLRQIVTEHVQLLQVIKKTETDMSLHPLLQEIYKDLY
In short: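 Human HepG2 cells carried transiently transfected Gal4 reporter units and were treated with chemical for 24 h alongside androgen-receptor stimulants (3 nM 6-alpha-fluorotestosterone, 1.5 nM norgestrel). Reporter transcripts were detected by RT-PCR with capillary electrophoresis, analysed in the positive direction against DMSO.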

[10] = molecular target: chicken Estrogen Receptor (ERa), ESR1 (gene 396099) (UniProt P06212); assay: ATG_chERa_XSP2: Attagene TRANS-FACTORIAL Multi-Species (XSP2) HepG2 Assay for chicken Estrogen Receptor (ERa) (AID 2283817);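 further: actives raise reporter signal above DMSO so AC50 reflects ER activation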
Chain of chicken Estrogen Receptor (ERa), ESR1 (gene 396099) (P06212 whole entry, looked up, the tested form may be a part): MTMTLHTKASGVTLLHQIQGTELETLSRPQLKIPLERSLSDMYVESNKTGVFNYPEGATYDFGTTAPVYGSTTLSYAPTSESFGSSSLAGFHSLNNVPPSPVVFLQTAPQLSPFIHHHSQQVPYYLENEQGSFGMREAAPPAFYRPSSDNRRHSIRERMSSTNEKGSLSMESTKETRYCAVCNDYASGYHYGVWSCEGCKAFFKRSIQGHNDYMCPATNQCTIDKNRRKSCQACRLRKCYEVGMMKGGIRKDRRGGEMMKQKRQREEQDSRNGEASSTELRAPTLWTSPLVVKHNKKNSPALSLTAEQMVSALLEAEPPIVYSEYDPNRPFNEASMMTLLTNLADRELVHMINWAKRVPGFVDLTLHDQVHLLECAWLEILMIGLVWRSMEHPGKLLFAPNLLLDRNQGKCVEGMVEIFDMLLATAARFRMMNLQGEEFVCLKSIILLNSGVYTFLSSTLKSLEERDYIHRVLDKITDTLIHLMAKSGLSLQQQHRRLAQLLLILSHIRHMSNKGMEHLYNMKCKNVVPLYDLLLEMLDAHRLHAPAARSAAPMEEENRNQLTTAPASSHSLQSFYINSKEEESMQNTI
In short: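 Exogenous chicken ERa-Gal4 chimera activity was assessed in transfected human liver HepG2 cells after 24 h of treatment. Induced reporter mRNA was quantified fluorescently by capillary electrophoresis, with DMSO as baseline.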

[11] = tested on: frog Estrogen Receptor (ER), gene 398734; assay: ATG_frER1_XSP2: Attagene TRANS-FACTORIAL Multi-Species (XSP2) HepG2 Assay for frog Estrogen Receptor (ER) (AID 2283821);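 further: hits raise reporter mRNA above DMSO baseline so potency means agonist or activator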
In short: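 Gain-of-signal mRNA reporter assay, HepG2 human liver cells, 24 h dosing; transcripts read by fluorescent RT-PCR fragment analysis, DMSO as negative control.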

[12] = molecular target: mouse Peroxisome Proliferator-activated Receptor gamma (PPARg), Pparg (gene 19016) (UniProt P37238); assay: ATG_mPPARg_XSP2: Attagene TRANS-FACTORIAL Multi-Species (XSP2) HepG2 Assay for mouse Peroxisome Proliferator-activated Receptor gamma (PPARg) (AID 2283830);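 further: hits are gains in reporter mRNA above DMSO so AC50 marks activation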
Chain of mouse Peroxisome Proliferator-activated Receptor gamma (PPARg), Pparg (gene 19016) (P37238 whole entry, looked up, the tested form may be a part): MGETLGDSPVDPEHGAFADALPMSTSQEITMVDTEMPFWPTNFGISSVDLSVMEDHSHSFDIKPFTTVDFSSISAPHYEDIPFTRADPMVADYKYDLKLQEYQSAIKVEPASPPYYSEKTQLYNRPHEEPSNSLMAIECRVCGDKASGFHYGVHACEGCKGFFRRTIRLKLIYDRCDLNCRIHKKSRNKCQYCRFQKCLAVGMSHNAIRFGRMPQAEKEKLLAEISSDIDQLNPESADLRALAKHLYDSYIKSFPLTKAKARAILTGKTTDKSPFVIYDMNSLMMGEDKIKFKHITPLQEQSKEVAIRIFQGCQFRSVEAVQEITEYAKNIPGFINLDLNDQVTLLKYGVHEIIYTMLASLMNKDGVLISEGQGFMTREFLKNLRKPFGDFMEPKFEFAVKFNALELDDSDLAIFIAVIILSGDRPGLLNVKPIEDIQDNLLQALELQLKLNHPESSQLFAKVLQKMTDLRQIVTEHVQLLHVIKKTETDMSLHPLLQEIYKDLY
In short: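 Multiplexed TRANS reporter readout: after 24 h chemical exposure of transfected HepG2 cells (with 3 nM 6-alpha-fluorotestosterone, 1.5 nM norgestrel present), RNA reverse-transcribed, amplified, 6-FAM-labelled and resolved by capillary electrophoresis; mouse PPARg-Gal4 induction scored against DMSO.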

[13] = molecular target: GAL4 Transcription Factor (Internal Marker), GAL4 (gene 855828) (UniProt P04386); assay: ATG_GAL4_XSP2: Attagene TRANS-FACTORIAL Multi-Species (XSP2) HepG2 Assay for GAL4 Transcription Factor (Internal Marker) (AID 2283814);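 further: GAL4 reporter mRNA background control in MRTU transfected cells not a receptor target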
Chain of GAL4 Transcription Factor (Internal Marker), GAL4 (gene 855828) (P04386 whole entry, looked up, the tested form may be a part): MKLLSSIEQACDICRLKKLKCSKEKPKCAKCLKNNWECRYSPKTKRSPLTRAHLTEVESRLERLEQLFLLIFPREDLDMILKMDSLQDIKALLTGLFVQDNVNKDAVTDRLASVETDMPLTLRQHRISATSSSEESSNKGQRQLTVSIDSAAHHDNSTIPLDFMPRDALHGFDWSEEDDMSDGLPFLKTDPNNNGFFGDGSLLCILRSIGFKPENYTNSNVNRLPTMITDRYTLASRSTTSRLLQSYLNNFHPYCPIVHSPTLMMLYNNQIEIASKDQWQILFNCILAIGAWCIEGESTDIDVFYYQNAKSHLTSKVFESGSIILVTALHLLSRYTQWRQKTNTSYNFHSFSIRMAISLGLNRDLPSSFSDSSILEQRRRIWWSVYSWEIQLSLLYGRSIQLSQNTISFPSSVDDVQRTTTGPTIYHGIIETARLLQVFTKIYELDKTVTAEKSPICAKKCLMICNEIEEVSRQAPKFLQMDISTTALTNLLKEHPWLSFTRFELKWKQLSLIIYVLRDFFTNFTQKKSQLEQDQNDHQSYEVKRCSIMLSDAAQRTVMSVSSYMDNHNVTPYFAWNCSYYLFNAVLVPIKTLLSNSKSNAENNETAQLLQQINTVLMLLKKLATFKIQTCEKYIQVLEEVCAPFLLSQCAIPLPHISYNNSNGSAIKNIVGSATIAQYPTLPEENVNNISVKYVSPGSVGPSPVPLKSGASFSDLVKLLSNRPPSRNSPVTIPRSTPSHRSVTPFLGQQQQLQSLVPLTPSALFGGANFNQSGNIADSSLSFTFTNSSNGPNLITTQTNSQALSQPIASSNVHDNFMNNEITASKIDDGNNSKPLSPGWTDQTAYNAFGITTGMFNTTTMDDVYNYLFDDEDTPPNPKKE
In short: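 Background-control readout: gain-of-signal fitted against DMSO. After 24 h exposure of transfected HepG2 (MRTU, GAL4-UAS reporters; 3 nM 6-alpha-fluorotestosterone, 1.5 nM norgestrel present), transcripts quantified by RT-PCR and capillary electrophoresis fluorescence.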

[14] = ATG_M_19_XSP2: Attagene TRANS-FACTORIAL Multi-Species (XSP2) HepG2 Assay for M32 Transcription Factor (Internal Marker) (AID 2283822)
In short: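 Internal background marker in a multi-species nuclear receptor TRANS panel: transfected HepG2 cells exposed 24 h, with 3 nM 6-alpha-fluorotestosterone and 1.5 nM norgestrel present. Readout is RT-PCR of reporter transcripts resolved by capillary electrophoresis, gain-of-signal versus DMSO.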

[15] = molecular target: Estrogen receptor beta (Homo sapiens) (UniProt Q92731); assay: ATG_hERb_XSP2: Attagene TRANS-FACTORIAL Multi-Species (XSP2) HepG2 Assay for human Estrogen Receptor (ERb) (AID 2283813);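 further: actives raise reporter mRNA above DMSO so AC50 reflects agonist induction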
Chain of Estrogen receptor beta (Homo sapiens) (Q92731 whole entry, looked up, the tested form may be a part): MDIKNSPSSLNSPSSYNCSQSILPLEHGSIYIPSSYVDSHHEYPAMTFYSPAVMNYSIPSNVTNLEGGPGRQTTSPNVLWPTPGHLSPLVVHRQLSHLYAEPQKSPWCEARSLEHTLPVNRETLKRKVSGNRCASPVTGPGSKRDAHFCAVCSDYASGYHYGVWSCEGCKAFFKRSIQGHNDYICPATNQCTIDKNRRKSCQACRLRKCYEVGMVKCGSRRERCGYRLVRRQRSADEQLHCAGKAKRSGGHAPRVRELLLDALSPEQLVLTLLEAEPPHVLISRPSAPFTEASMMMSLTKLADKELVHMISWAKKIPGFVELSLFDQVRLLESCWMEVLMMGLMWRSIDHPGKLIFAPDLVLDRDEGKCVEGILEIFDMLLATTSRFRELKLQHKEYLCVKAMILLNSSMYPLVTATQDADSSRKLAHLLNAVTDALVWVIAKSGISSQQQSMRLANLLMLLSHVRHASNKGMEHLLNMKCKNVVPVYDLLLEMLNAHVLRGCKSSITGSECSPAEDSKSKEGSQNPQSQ
In short: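 Transient TRANS reporter system in HepG2: after 24 h of chemical, RNA is reverse-transcribed, reporter cDNA amplified, FAM-labelled and sized by capillary electrophoresis. Induction of the human ERb-Gal4 reporter is measured relative to DMSO.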

[16] = tested on: turtle Androgen Receptor (AR), gene 101947425; assay: ATG_trAR_XSP2: Attagene TRANS-FACTORIAL Multi-Species (XSP2) HepG2 Assay for turtle Androgen Receptor (AR) (AID 2283815);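 on AC50: reporter mRNA from a Gal4 chimera of turtle AR measured by RT-PCR; potency for gain of reporter signal meaning activation above DMSO baseline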
In short: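 Reporter transcripts were quantified via RT-PCR and capillary electrophoresis and fitted upward against DMSO. Transiently transfected human HepG2 cells carrying NR-Gal4 chimeras were exposed 24 h, with 3 nM 6-alpha-fluorotestosterone plus 1.5 nM norgestrel added.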

[17] = tested on: chicken Androgen Receptor (AR), gene 422165; assay: ATG_chAR_XSP2: Attagene TRANS-FACTORIAL Multi-Species (XSP2) HepG2 Assay for chicken Androgen Receptor (AR) (AID 2283819);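 further: hits raise reporter mRNA above DMSO so potency is for activation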
In short: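 Readout is reporter mRNA induction via RT-PCR/capillary electrophoresis after 24 h chemical exposure, positive direction relative to DMSO. Transiently transfected HepG2 express chimeric chicken AR–GAL4; AR stimulated by 3 nM 6-alpha-fluorotestosterone and 1.5 nM norgestrel.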

[18] = tested on: frog Androgen Receptor (AR), gene 399456; assay: ATG_frAR_XSP2: Attagene TRANS-FACTORIAL Multi-Species (XSP2) HepG2 Assay for frog Androgen Receptor (AR) (AID 2283824);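 further: reporter mRNA from GAL4-UAS units driven by Xenopus AR-Gal4 chimera; actives raise reporter signal above DMSO so AC50 reflects agonist-like induction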
In short: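 Reporter transcript induction, read by RT-PCR with fluorescent capillary electrophoresis, in human liver HepG2 cells carrying an exogenous Xenopus AR-Gal4 fusion and GAL4-driven reporters; chemical exposure 24 hours, activity scored upward against DMSO controls.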

[19] = tested on: zebrafish Androgen Receptor (AR), gene 100005148; assay: ATG_zfAR_XSP2: Attagene TRANS-FACTORIAL Multi-Species (XSP2) HepG2 Assay for zebrafish Androgen Receptor (AR) (AID 2283825);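 further: hits raise reporter mRNA above DMSO so AC50 reflects agonist-type gain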
In short: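 After 24 h compound exposure in medium with 3 nM 6-alpha-fluorotestosterone plus 1.5 nM norgestrel, HepG2 cells carrying zebrafish AR–GAL4 reporter constructs were assessed for reporter mRNA gain by RT-PCR and capillary electrophoresis.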

[20] = molecular target: Estrogen receptor (Homo sapiens) (UniProt P03372); assay: ATG_hERa_XSP2: Attagene TRANS-FACTORIAL Multi-Species (XSP2) HepG2 Assay for human Estrogen Receptor (ERa) (AID 2283827)
Chain of Estrogen receptor (Homo sapiens) (P03372 whole entry, looked up, the tested form may be a part): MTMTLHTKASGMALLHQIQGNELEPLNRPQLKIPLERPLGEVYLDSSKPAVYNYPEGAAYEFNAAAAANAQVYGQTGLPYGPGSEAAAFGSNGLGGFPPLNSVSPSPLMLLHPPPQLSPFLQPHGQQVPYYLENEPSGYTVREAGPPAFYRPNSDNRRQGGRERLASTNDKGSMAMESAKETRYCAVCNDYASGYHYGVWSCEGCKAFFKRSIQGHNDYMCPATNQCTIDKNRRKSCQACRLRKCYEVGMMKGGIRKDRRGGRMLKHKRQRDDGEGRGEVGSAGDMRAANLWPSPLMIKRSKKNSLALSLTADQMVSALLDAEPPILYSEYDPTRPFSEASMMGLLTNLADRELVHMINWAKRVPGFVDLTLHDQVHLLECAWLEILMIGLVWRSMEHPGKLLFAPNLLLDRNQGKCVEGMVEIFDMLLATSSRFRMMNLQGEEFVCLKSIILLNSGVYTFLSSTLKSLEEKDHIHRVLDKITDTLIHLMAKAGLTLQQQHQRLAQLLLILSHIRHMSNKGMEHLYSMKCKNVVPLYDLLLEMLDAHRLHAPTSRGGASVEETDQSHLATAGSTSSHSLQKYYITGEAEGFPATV
In short: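 Trans-activation of exogenous human ERa-Gal4 chimera read in HepG2 as reporter transcript after 24 h exposure; medium included 3 nM 6-alpha-fluorotestosterone and 1.5 nM norgestrel. Quantified by RT-PCR with capillary electrophoresis, positive-direction fitting against DMSO.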

Measured: AC50

C#C[C@]1(O)CC[C@H]2[C@@H]3CCc4cc(O)ccc4[C@H]3CC[C@@]21C
inactive: [1] | [2] | [3] | [9]
active: [4] 0.0694 nM | [5] 2.55 nM | [6] 4.88e-05 µM | [7] 0.000204 µM | [8] 1.35 nM

O=c1cc(-c2ccc(O)cc2)oc2cc(O)cc(O)c12
active: [4] 1510 nM | [5] 2.58 µM and 764 nM | [10] 1.67 µM and 768 nM | [6] 1.1 µM and 677 nM | [11] 767 nM | [7] 1.69 µM and 1.07 µM | [8] 3.85 µM and 215 nM | [9] 27.8 µM and 12.8 µM | [12] 27.5 µM and 16.2 µM
inactive: [4] | [11]

CCCCCC(=O)O[C@]1(C(C)=O)CC[C@H]2[C@@H]3CCC4=CC(=O)CC[C@]4(C)[C@H]3CC[C@@]21C
active: [6] 172 µM | [7] 7.02 µM | [9] 2.88 µM and 2.34 µM | [12] 7.63 µM and 3.17 µM
inactive: [3] | [13] | [5] | [11] | [8]

CC/C(=C(\c1ccccc1)c1ccc(OCCN(C)C)cc1)c1ccccc1
active: [2] 26.1 µM
inactive: [1] | [3] | [6] | [11] | [14]

CCCCCCCCOC(=O)c1ccc(O)cc1
inactive: [3] | [15] | [16] | [5] | [17] | [19]
active: [4] 17.1 µM and 1.5 µM | [13] 49.4 µM | [16] 33.4 µM | [10] 18 µM and 788 nM | [6] 11 µM and 3.51 µM | [17] 33.4 µM | [11] 20.9 µM and 2.94 µM | [7] 14.9 µM and 2.94 µM | [18] 33.4 µM | [20] 21.2 µM and 3.19 µM | [8] 9.18 µM and 803 nM

CC(C)(C)c1ccc(S)cc1
active: [6] 100 µM | [7] 179 µM | [9] 3.68 µM
inactive: [3] | [4] | [13] | [16] | [5] | [10] | [17] | [11] | [20] | [9] | [12]
